# Test results taken from PubChem BioAssay (NCI).
# Compounds without any hit were thinned out: in the full panel of roughly 83,000, 20% have a hit.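 Note: values are percent growth. 100 is the growth of untreated cells, values between 100 and 0 indicate rising inhibition; between -100 and 0 indicates cell death.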 Values without a mark were called inactive. Activity calls are given as the source filed them. How the source made its calls: active means growth percent below 10; inactive means the rest.
# Columns and labels:
# Test in all cases: NCI-60 one-dose screen, 48 h (100 = growth as untreated, 0 = no growth, -100 = all killed)
# Conditions in all cases: 10 µM unless noted
# NCI-H226 lung = tested on: NCI-H226 lung
# NCI-H322M lung = tested on: NCI-H322M lung
# HOP-62 NSCLC = tested on: HOP-62 NSCLC
# NCI-H460 lung = tested on: NCI-H460 lung
# HOP-92 NSCLC = tested on: HOP-92 NSCLC
# NCI-H522 lung = tested on: NCI-H522 lung
# A549/ATCC NSCLC = tested on: A549/ATCC NSCLC
# 786-0 renal = tested on: 786-0 renal
# COLO 205 colon = tested on: COLO 205 colon
SMILES,growth (NCI-H226 lung),growth (NCI-H322M lung),growth (HOP-62 NSCLC),growth (NCI-H460 lung),growth (HOP-92 NSCLC),growth (NCI-H522 lung),growth (A549/ATCC NSCLC),growth (786-0 renal),growth (COLO 205 colon)
COc1c(B(O)O)cccc1-c1nc2ccc3[nH]ncc3c2c2c1CCCC2,-10.6% (active),16%,7.22% (active),8.49% (active),32.8%,15.1%,8.01% (active),25.9%,4.2% (active)
COc1ccc(/C=C(/C(=O)N2CCN(c3ccccc3)CC2)c2cc(OC)c(OC)c(OC)c2)cc1N,40.5%,49.8%,30.4%,6.98% (active),92.2%,3.2% (active),24%,25.7%,-21.2% (active)
Cn1nc(C(F)(F)F)cc1-c1c[nH]c(OCc2ccc(Cl)cc2)c(-c2ccc(Cl)c(C(F)(F)F)c2)c1=O,-17.3% (active),8.32% (active),-25% (active),2.53% (active),-22.6% (active),-1.66% (active),13.4%,3.83% (active),-31% (active)
CCOc1c(C#N)c2c(N)ncnc2n1C1OC(CO)C(O)C1O (stereo not drawn),71.8%,76.6%,76.6%,0.566% (active),50.1%,-22.4% (active),8.54% (active),76.1%,8.97% (active)
COc1cc(-c2nc(-c3nc4cc(C(=O)c5ccccc5)ccc4[nH]3)cc3c2[nH]c2ccccc23)cc(OC)c1OC,91.1%,99.4%,97.7%,95.6%,82.5%,90.6%,75.9%,97.3%,97.7%
COc1cc(/C=C/C(=O)c2ccc(NC(=O)CSc3nnc(-c4ccc(Cl)cc4)n3-c3ccccc3)cc2)cc(OC)c1OC,82%,96.5%,96.5%,80%,97.9%,63.8%,69.8%,79%,79.8%
CCCCn1cnc(-c2cc(-c3ccccc3)cc(C(F)(F)F)c2)n1,95.6%,99.8%,99.1%,99%,76%,93.8%,97.8%,103%,104%
